Screening data as filed in PubChem BioAssay.
An excerpt weighted towards active compounds, which were near 11% of everything screened.
Vaccinia Venus – vaccinia inhibition (Venus reporter). Vaccinia virus Venus reporter expression, fluorescence. Potency, µM (top dose mostly 36.5 µM), most hits filed as inhibitors. 330,000 compounds, 0.46% hits; calls by dose curve; tested in A549 cells; further: nearly all actives have a fitted effect of over 30% in size
Pf growth 48h – inhibits P. falciparum growth in the first generation, 48 h | Potency, µM (series often up to 28.7 µM), hits mostly inhibitors | 310,000 compounds, 5.9% hits | AID 504832 | P. falciparum luciferase growth in erythrocytes, 48 h
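Read-out is firefly luciferase luminescence from an integrated reporter in P. falciparum, so falling signal marks reduced parasite growth. Infected erythrocytes were at 2% hematocrit and 0.1% parasitemia (final) in Albumax-supplemented RPMI 1640.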
Pf growth 96h – P. falciparum growth inhibition at 96 hours; P. falciparum luciferase reporter growth, 96 h; Potency, µM (titrated, usually from 28.7 µM), most hits filed as inhibitors; 320,000 compounds, 6.9% hits; AID 504834
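Parasite growth measured via integrated firefly luciferase reporter in P. falciparum. Infected erythrocytes at 2% hematocrit, 0.05% parasitemia final were treated 96 hours at 37 C under 5% CO2, and luminescence was read.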
NS1 function inh – inhibitors of influenza NS1 protein function. Potency, µM (doses to about 46.1 µM). 270,000 compounds, 0.4% hits. AID 2326; calls by dose curve; further: actives are rising curves; nearly all actives have a fitted effect of over 50% in size
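Growth recovery, yeast-based: influenza A NS1 expressed in S. cerevisiae causes slow growth, and suppressors are detected by OD600. The parent strain without NS1 is used as positive control.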
VACV mCherry inh – vaccinia inhibition (mCherry reporter). Vaccinia virus mCherry reporter infection, fluorescence. Potency, µM (doses to about 36.5 µM), usual class: inhibitors. 310,000 compounds, 0.63% hits. AID 720579; calls by dose curve; tested in A549 cells; further: nearly all actives have a fitted effect of over 35% in size
HCV inh – blocks hepatitis C virus. Huh7.5.1 HCVcc-Cre infection, luciferase reporter, 44 h. Potency, µM (doses to about 41.8 µM), hits mostly inhibitors. 340,000 compounds, 3.4% hits. AID 651820
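Cells (1,000/well) were plated 4 h before compound, then infected with HCVcc-Cre virus (~0.5 moi). After 44 h further culture, infection was read as luciferase luminescence following a 15 min substrate incubation at room temperature.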
Hits are given with their value; n = inactive; u = inconclusive; x = not tested or not shown. Unless noted, the call rests on the fitted dose curve; in most records, active means well fitted inhibition curve with a large enough effect; inconclusive means small, poorly fitted or top-dose-only effect, or another doubt; inactive means no such curve, though single readings can be large or run the other way.

SMILES	Vaccinia Venus	Pf growth 48h	Pf growth 96h	NS1 function inh	VACV mCherry inh	HCV inh
CNS(=O)(=O)c1cc(N(C)S(=O)(=O)c2ccc(C)cc2)c(C)cc1C	n	n	n	n	n	n
Cc1ccc(C(=O)N2CC(=O)Nc3ccc(F)cc3C2c2ccc(F)cc2)cc1[N+](=O)[O-] (configuration not stated)	n	u	n	n	n	n
Cc1ccc(NC(=O)CS(=O)CC(=O)N(c2ccc(C)cc2)C(C)C(=O)NC2CCCCC2)cc1 (configuration not stated)	n	13.1µM	u	n	n	n
COc1ccc(C2c3sc(=O)[nH]c3SC3C4CCC(C4)C23)cc1OC (configuration not stated)	n	u	9.28µM	n	x	n
O=C(Cc1ccccc1)NC(NC(=S)Nc1cc(Cl)ccc1Cl)C(Cl)(Cl)Cl (configuration not stated)	x	u	n	n	x	n
COc1ccc(C(=O)Nc2cccc(S(=O)(=O)NC3=NCCCCC3)c2)cc1	x	u	u	x	x	n
Cc1ccc(N2CSC3=C(C#N)C(c4cccs4)CC(=O)N3C2)cc1 (configuration not stated)	n	x	15µM	n	n	n
CN(CC(=O)Nc1ccc(F)c(F)c1)S(=O)(=O)c1cccc2cccnc12	x	n	13.1µM	n	x	u
CCN(CC)S(=O)(=O)c1cc(C(=O)Nc2ccccc2C(=O)O)ccc1OC	n	u	x	u	n	n
COc1ccc(CNC(=O)c2ccc(Cn3nc(C)c([N+](=O)[O-])c3C)o2)cc1	n	u	n	n	n	u
COc1ccccc1CCNCc1cc2cccc(C)c2nc1-c1cccs1	n	x	x	x	n	x
CCOC(=O)c1c(NC(=O)c2cccs2)sc2c1CC(C)(C)OC2	n	u	n	n	x	7.9µM
CCOc1cccc(C2C(C#N)=C(N)Oc3cc(C)[nH]c(=O)c32)c1OCC (configuration not stated)	x	n	n	n	x	n
CCOC(=O)C(N)CSC1CC(=O)N(c2ccc(OCC)cc2)C1=O (configuration not stated)	x	u	u	n	x	n
O=C(c1ccccc1)N(Cc1cccnc1)C1(C(=O)Nc2ccccc2)CCCCC1	n	u	u	n	n	n
COCCCn1c(SCc2cccc(C(F)(F)F)c2)nc2cc(OC)c(OC)cc2c1=N	x	u	u	n	x	n
O=C(Oc1ccc(NC2=C(Cl)C(=O)c3ccccc3C2=O)cc1)c1ccc([N+](=O)[O-])cc1	x	n	n	n	x	u
NC(=O)Cn1c(=O)n(CCCC(=O)NC2CCN(Cc3ccccc3)CC2)c(=O)c2ccccc21	n	x	n	n	x	n
Cc1ccc(S(=O)(=O)Nc2cc3c(cc2N2CCOCC2)n(C)c(=O)n3C)cc1	n	x	x	x	n	x
Cc1ccc(C)c(-c2cc(C(=O)NCc3cccs3)c3ccccc3n2)c1	x	u	u	n	x	13µM
Cc1ccc(OCC(=O)NC2CCCC2)c(C)c1	n	n	0.93µM	n	x	n
CCN(c1ccc(N=Cc2c(O)n(Cc3ccc(OC)cc3)c(=O)c3ccccc23)cc1)C(C)C	n	u	1.5µM	x	n	n
CCOC(=O)c1ccc(S(=O)(=O)N2CCC(C(=O)N3CCN(c4ccccc4OC)CC3)CC2)cc1	u	x	x	x	u	10µM
CCN(CC)c1ccc(C2NC(=O)c3ccccc3N2)cc1 (configuration not stated)	u	x	x	x	n	n
COc1ccc(/C=N/Nc2nnc(Cc3ccc(OC)c(OC)c3)c(=O)[nH]2)cc1	n	n	u	n	n	n
SMILES	Vaccinia Venus	Pf growth 48h	Pf growth 96h	NS1 function inh	VACV mCherry inh	HCV inh
NNC(=S)Nc1c(Br)cc(F)cc1Br	x	u	n	n	x	n
Cc1ccc(-n2cnc3scc(-c4cccs4)c3c2=O)cc1	n	u	n	n	n	11µM
O=[N+]([O-])c1ccc(N2CCN(S(=O)(=O)c3ccccc3)CC2)cc1NCc1ccco1	x	n	13µM	n	x	n
O=C(/C=C/c1cccs1)c1cc(Br)ccc1OC(=O)N1CCOCC1	u	u	u	n	u	u
N#Cc1ccc(-c2csc(NC(=O)/C=C/c3cccs3)n2)cc1	n	u	10.4µM	n	n	n
O=C(CSc1nc2ccccc2c(=O)n1-c1ccccc1F)NC1CCS(=O)(=O)C1 (configuration not stated)	x	n	n	x	x	n
Cc1ccc(N2C(=O)C3CCCN3C2=S)cc1C (configuration not stated)	n	n	n	n	n	n
CCCCn1c(N)c(N(CCC(C)C)C(=O)c2ccc([N+](=O)[O-])s2)c(=O)[nH]c1=O	u	9.28µM	u	x	u	u
c1ccc(-c2nn3nnnc3c3ccccc23)cc1	n	n	n	n	x	u
COc1ccc(-c2cc3cc(OC)c(OC)cc3c(C)n2)cc1C	n	u	10µM	n	n	n
COCc1cc(Sc2ccc(Cl)cc2Cl)nc(-c2ccccc2)n1	n	12µM	u	n	x	n
COc1ccc(CN(C)C(=O)C2CC(=O)N(c3ccc4c(c3)OCCO4)C2)c(OC)c1 (configuration not stated)	x	u	6.57µM	x	x	u
Cc1ccccc1OCC(O)Cn1c(=N)n(Cc2ccccc2)c2ccccc21 (configuration not stated)	11µM	u	n	n	10µM	u
C=CCNC(=S)N1CCC(Cc2ccccc2)CC1	n	u	12µM	n	n	n
CN(Cc1ccccc1Br)C(=O)CSc1nnnn1C1CC1	x	u	3.3µM	x	x	n
CCO[C@@H]1OC(C(=O)N2CCOCC2)=C[C@H](c2cn(C(C)=O)c3ccccc23)[C@H]1CCCO	n	n	n	n	n	n
C=CCN(C(=O)Nc1ccccc1)C1CC(=O)N(c2ccc(OC)cc2)C1=O (configuration not stated)	x	n	12µM	n	x	n
Fc1ccc(Nc2ccc(-c3ccc(F)cc3)nn2)cc1	n	n	n	n	n	n
Cc1cc(O)c(C(C)C)cc1NC(=O)c1ccc(Cl)cc1	n	u	u	n	x	u
COc1ccc(-c2c(C)nn3c(C(F)(F)F)cc(C)nc23)cc1	n	x	x	x	n	x
O=C(C[C@H]1C/C=C\C[C@H](NC(=O)OCC2c3ccccc3-c3ccccc32)C(=O)OC[C@H](Cc2ccccc2)NC1=O)N[C@H](CO)Cc1ccccc1	n	x	x	x	n	u
CCc1ccc(-c2cc(C)no2)cc1S(=O)(=O)Nc1ccc(C)cn1	n	n	13µM	n	n	n
O=C(C(c1ccccc1)c1ccccc1)N1CCC(c2nc(-c3ccccc3Cl)no2)CC1	n	x	x	x	x	n
O=C(NCCCn1ccnc1)c1ccccc1Br	x	n	u	n	x	n
COC(=O)C(NC(=O)CCc1c(C)nc2cc(-c3cccc(F)c3)nn2c1C)C(C)C (configuration not stated)	n	x	x	x	n	x
SMILES	Vaccinia Venus	Pf growth 48h	Pf growth 96h	NS1 function inh	VACV mCherry inh	HCV inh
Cc1ccccc1NS(=O)(=O)c1ccc2c(c1)NC(=O)CCS2	n	n	11.7µM	n	n	n
COc1ccc(Cn2c(=O)oc3ccc(C)cc32)cc1OC	x	n	n	n	x	14.1µM
Cc1cc(NCCCCO)n2c(nc3ccccc32)c1C#N	n	10.4µM	n	n	n	u
CSCCC(NC(=O)c1ccccc1Cl)C(=O)Nc1ccc(C)c(S(=O)(=O)N2CCOCC2)c1 (configuration not stated)	n	9.28µM	u	x	n	n
CCCC(=O)N1CC(=O)Nc2ccc(C)cc2C1c1ccccc1 (configuration not stated)	n	n	7.4µM	n	n	n
Cc1cc(N2CCN(c3nc4ccccc4s3)CC2)n2ncnc2n1	x	u	n	n	x	3.2µM
